Results on 40 compounds are retold here after PubChem BioAssay (EPA / NIEHS).

The structures appear in SMILES notation. Activity calls are given as the source filed them. Rule for the calls: active = hit-call score of the fitted dose curve at least 0.9, where 1 is the maximum; inactive = score below 0.9.

Read-out in the experiment: growth arrest and DNA damage 45 (GADD45B), GADD45B (gene 4616)
Briefly: LTEA_HepaRG_GADD45B: Life Technologies and Expression Analysis (LTEA) Assay for growth arrest and DNA damage 45 (GADD45B) using HepaRG (AID 2283461). The note with it: mRNA level, 48 h; actives raise or lower the signal. As to the method: LTEA_HepaRG is a cell based, multiplexed-readout assay that uses HepaRG, a human liver cell line, with measurements taken at 48 hours after chemical dosing on a 96-well plate.LTEA_HepaRG_GADD45B is one of 102 assay component(s) measured in the LTEA HepaRG cell culture assay. It is a marker of Cell proliferation, survival, death.Data from the assay component LTEA_HepaRG_GADD45B was analyzed into 1 endpoint. This assay endpoint, LTEA_HepaRG_GADD45B, was analyzed with bidirectional fitting relative to DMSO as the negative control and baseline of activity. Using a type of inducible reporter, measures of mRNA induction for gain or loss-of-signal activity can be used to understand regulation of transcription factor activity. To generalize the intended target to other relatable targets, this assay endpoint is annotated to the mutagenicity response intended target family, where the subfamily is Cell proliferation, survival, death.
A total of 1060 chemcials from the ToxCast library were tested in eight-point concentration-response experiments. Cell culture and cytotoxicity assays were conducted at Thermo Fisher Scientific's Custom Services facility (Madison, WI). A single lot of human HepaRG cells (Thermo Fisher Scientific, Frederick, MD) was used for the cell culture experiments. 96-well format collagen type I coated plates of human HepaRG cells were prepared using established methods. Briefly, cryopreserved HepaRG cells were thawed, plated at a density of approximately 100,000 cells/well in HepaRG Thaw, Plate, and General Purpose media (HPRG770, Thermo Fisher Scientific), and incubated for 48 hours. 0.5% DMSO was selected as vehicle control to balance the requisite need of DMSO in HepaRG cultures to maintain differentiation (for example, baseline metabolism, proportions of hepatocytes vs. cholangiocytes), while enabling further hepatic receptor pathway activation (for example, PXR and CAR) in response to chemical exposure. 48 hours after plating, the culture medium was replaced with HepaRG Serum-Free Incudtion Media. Cells were exposed to each test chemical in duplicate and maintained in CO2 incubators for another 48 hours. Chemical plates were thawed to room temperature and 200x concentrations of treatment groups were prepared. 8-point conentration-reponse curves were made with the highest exposure at 100 uM, followed by half-log dilutions, all in 0.5% DMSO. Each test plate contained variouse controls, induction positive controls (1mM phenobarbital), cytotoxicity positive controls ([…] aflatoxin B1), vehicle controls (0.5% DMSO), and total lysis controls (0.5% DMSO). Cell morphology images were taken using an Essen IncuCyte FLR automated microscope, with six 96-well plates imaged in about 24 minutes. Images were captured and exported and JPEG files. Spent culture media was transfered to black-well plates for the LDH assay, and remaining media was sorted at -80 C for later use. Cells were treated with RLT buffer and frozen until shipped for gene expression analysis. Total RNA was isolated from the cell suspension in 75 uL of Buffer RLT (Qiagen, Germantown, MD 20874) by Quintiles/Expression Analysis (Durham, NC) using a custom isolation procedure. Total RNA from each plate well was transferred to a preamplification plate. Fluidigm's 96.96 Dynamic ArrayTM (Fluidigm, Amsterdam, the Netherlands) technology was used for gene expression analyses by quantitative reverse transcription polymerase chain reaction (qRT-PCR, performed by Quintiles/Expression Analysis, Durham, NC)89. Standard TaqManTM Assays (Applied Biosystems/ThermoFisher Scientific, Foster City, CA) were used to assess the expression of 93 genes selected based on their selectivity and sensitivity to important hepatic receptors known to be modulated by environmental chemicals; importance in human hepatocyte functionality; and hepatotoxicity. […]
Regarding `COC(=O)NS(=O)(=O)c1ccc(N)cc1`, the outcome was inactive.

As for `COc1ccc(-c2ccccc2)cc1NNC(=O)OC(C)C`, the compound was called inactive.

Broadly, the AC50 is the midpoint of the concentration-response curve, whichever way the signal moves. Regarding `CO/N=C(/C1=NOCCO1)c1ccccc1Oc1ncnc(Oc2ccccc2Cl)c1F`, the AC50 is 29.7 µM (active).

Take `CCCN(CC)CC1COC2(CCC(C(C)(C)C)CC2)O1` (stereo not given): the result was inactive.

For `CCOP(=O)(OCC)Oc1nc(Cl)c(Cl)cc1Cl`, the compound was called inactive.

On to `C=C(C)CN(CC)c1c([N+](=O)[O-])cc(C(F)(F)F)cc1[N+](=O)[O-]`, for which the compound was called inactive.

On to `Clc1cccc(C(Cl)(Cl)Cl)n1`, for which the outcome was inactive.

`COCC(=O)N(c1c(C)cccc1C)C(C)C(=O)OC` (stereo not given): the result was inactive.

Consider `O=C(O)c1c(Cl)ccc2cc(Cl)cnc12`, for which the compound was called inactive.

Regarding `Nc1c(Cl)c(Cl)nc(C(=O)O)c1Cl`, the compound was called inactive.

As for `CC(C)C1(C)N=C(c2ncccc2C(=O)O)NC1=O` (stereo not given), the compound was classed as inactive.

For `CN/C(=N\[N+](=O)[O-])NCc1cnc(Cl)s1`, the compound was called inactive.

Regarding `O=P(O)(O)CCCl`, the outcome was inactive.

Regarding `CS(=O)(=O)c1ccc(C(=O)C2C(=O)CCCC2=O)c([N+](=O)[O-])c1`, the result was inactive.

As to `CNC(=O)N(C)c1nnc(C(C)(C)C)s1`, the call was inactive.

For the compound `CC(C)N1C(=O)N(c2ccccc2)CSC1=NC(C)(C)C`, the compound was called inactive.

Consider `CC1(C)C(C(=O)OC(C#N)c2cccc(Oc3ccccc3)c2)C1(C)C` (stereo not given), for which the outcome was inactive.

Regarding `CNC(=O)Oc1cccc2ccccc12`, the result was inactive.

With `CCOc1nc(F)cc2nc(S(=O)(=O)Nc3c(Cl)cccc3Cl)nn12`, the outcome was inactive.

`COc1cc(OC)nc(NC(=O)NS(=O)(=O)c2ncccc2OCC(F)(F)F)n1`: the outcome was inactive.

As for `O=C1C2CC=CCC2C(=O)N1SC(Cl)(Cl)Cl` (stereo not given), the result was inactive.

For the compound `CCOP(=S)(OCC)Oc1nc(Cl)n(C(C)C)n1`, the outcome was inactive.

As to `CCN(CC)C(=O)C(C)Oc1cccc2ccccc12` (stereo not given), the outcome was inactive.

For `CCSC(=O)N1CCCCCC1`, the call was inactive.

With `CS(=O)(=O)c1cc(C(F)(F)F)ccc1C(=O)c1cnoc1C1CC1`, the compound was classed as inactive.

Consider `COC(=O)c1c(C(F)F)nc(C(F)(F)F)c(C2=NCCS2)c1CC(C)C`, for which the outcome was inactive.

With `CCOc1cc(C(C)(C)C)ccc1C1COC(c2c(F)cccc2F)=N1` (stereo not given), the result was inactive.

Take `O=c1n(Cl)c(=O)n(Cl)c(=O)n1Cl`: the compound was called inactive.

With `CCCC(=NOCC)C1=C(O)CC(CC(C)SCC)CC1=O` (stereo not given), the result was inactive.

Take `CC1(C)CCC(=Cc2ccc(Cl)cc2)C1(O)Cn1cncn1` (stereo not given): the call was inactive.

For the compound `CCNP(=S)(OC)O/C(C)=C/C(=O)OC(C)C` (stereo not given), the compound was classed as inactive.

On to `CC1(C)C(C=C(Cl)Cl)C1C(=O)OC(C#N)c1cccc(Oc2ccccc2)c1` (stereo not given), for which the compound was called inactive.

For `O=C(Nc1ccccc1-c1ccc(Cl)cc1)c1cccnc1Cl`, the result was inactive.

For the compound `CC(C)Oc1cccc(NC(=O)c2ccccc2C(F)(F)F)c1`, the compound was called inactive.

For the compound `CCOc1nc(C(Cl)(Cl)Cl)ns1`, the AC50 is 1.23 µM (active).

Take `CSC(=O)c1c(C(F)F)nc(C(F)(F)F)c(C(=O)SC)c1CC(C)C`: the compound was called inactive.

For the compound `CCC(C)n1c(=O)[nH]c(C)c(Br)c1=O` (stereo not given), the AC50 is 28.5 µM (active).

Turning to `N#Cc1c[nH]cc1-c1cccc2c1OC(F)(F)O2`, the AC50 is 27.1 µM (active).

Take `Cc1c(COC(=O)[C@@H]2[C@H](/C=C(\Cl)C(F)(F)F)C2(C)C)cccc1-c1ccccc1`: the compound was called inactive.

Turning to `CC(C)=CC1C(C(=O)OCc2coc(Cc3ccccc3)c2)C1(C)C` (stereo not given), the call was inactive.
